In PubChem BioAssay (NCATS):
Several values for one entry are separate records, joined by “and”; a condition that tells them apart may be missing. Equal values may be shown once. Inconclusive results are not listed. A number with no mark means an inactive call. Activity calls are given as the source filed them. Calls follow the shape of the dose curve; as a rule, active = well fitted curve in the direction sought with a large enough effect; inconclusive = small, poorly fitted or top-dose-only effect, or another doubt; inactive = no such curve, though single readings can be large; an effect the other way counts as inactive or inconclusive.

experiment: Cell Viability - NIH 3T3 (AID 541); details: NIH 3T3 cell viability, qHTS; activity change, negative = cytotoxicity: at 92.2 µM (top of the series);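 also: plate controls were DMSO alone for no effect and tamoxifen positive control for full effect; nearly all actives have a fitted effect of over 25% in size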
Outline: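 Cells seeded at 1000/well, rested 5 hr at 37 °C, then dosed and incubated 40 hr at 37 °C. CellTiter-Glo added, 20 min room temperature, luminescence read. AC50 by Hill fit.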
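Also: cells exposed to compound for 40 hours.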

SMILES | activity change, negative = cytotoxicity
Brc1ccccc1 | -8.92%
CCOP(=S)(OCC)SCSC(C)(C)C | 1.25%
C=C(C)C#N | -26.6%
CCSC(=O)Cl | -9.03%
Cc1cccc([N+](=O)[O-])c1 | -17.5%
Nc1c(Cl)c(Cl)nc(C(=O)O)c1Cl | -10.1%
CC(C)(C)OOC(C)(C)C | -23.7%
C=C(C)C(=O)OCC1CO1 (stereo unspecified) | -17.7%
Cc1ccc([N+](=O)[O-])cc1C | -7.46%
O=[N+]([O-])c1ccc(Cl)c(Cl)c1 | -16.5%
C=CC(=C)C | -9.16%
Cc1ccc2ccccc2c1 | -11.3%
Nc1ccccc1Cl | -1.33%
Clc1ccc2ccccc2c1 | 7.96%
[O-][Br+2]([O-])O | 0.18% and -3.06%
Clc1nc(Cl)nc(Nc2ccccc2Cl)n1 | -3.86%
OCC1CO1 (stereo unspecified) | -5.54%
C=CCOC(=O)c1ccccc1N | -10.8%
C=CC(N)=O | 5.3% and 3.72%
CC(C)(c1ccccc1)c1ccc(O)cc1 | -17.8%

SMILES | activity change, negative = cytotoxicity
CCN(CC)c1ccccc1 | 4.17%
S=C=Nc1cccc2ccccc12 | 1.16%
N#CCCCl | -5.02% and -15.1%
O=NN(CCO)CCO | -23.2%
Cc1ccccc1N | -25.3% and -5.05%
C=CCOC(C)=O | -5.94%
CCCC(=O)Cl | -0.413%
NC(=S)Nc1ccccc1 | -8.44% and 0.7%
O=C(Cl)/C=C/C(=O)Cl | 9.76%
C=C(Cl)Cl | 0.633%
ClCBr | -20.5%
COc1ccc(C=O)cc1OC | -14%
C=CC(=O)OCC | -21.9%
c1nc[nH]n1 | -5.84%
c1ccc2c(c1)CCCC2 | 9.7%
CCCSC(=O)Cl | -26.8%
Clc1cccc(C(Cl)(Cl)Cl)n1 | -0.893%
O=NN(c1ccccc1)c1ccccc1 | -6.8%
C1CCC2CCCCC2C1 (stereo unspecified) | -13.5%
CC(O)CCl (stereo unspecified) | 4.45%

experiment: Cell Viability - HUV-EC-C (AID 542); details: HUV-EC-C endothelial cell viability, qHTS; series mostly up to 92.2 µM; activity change, negative = cytotoxicity: at the top concentration; also: % is scaled to controls: 0 for no effect and ±100 for the full control effect; nearly all actives have a fitted effect of over 35% in size
Outline: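 Cells were seeded at 1000 per well and incubated 5 hr at 37 °C before compound addition. After 40 hr at 37 °C, CellTiter-Glo reagent was added for 20 min and luminescence read. AC50 values came from Hill-equation modelling.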

SMILES | activity change, negative = cytotoxicity | Potency
Brc1ccccc1 | 1.82% | 
CCOP(=S)(OCC)SCSC(C)(C)C | -5.76% | 
C=C(C)C#N | -1.15% | 
CCSC(=O)Cl | -8.59% | 
Cc1cccc([N+](=O)[O-])c1 | 5.17% | 
Nc1c(Cl)c(Cl)nc(C(=O)O)c1Cl | 3.19% | 
CC(C)(C)OOC(C)(C)C | 9.31% | 
C=C(C)C(=O)OCC1CO1 (stereo unspecified) | 5.26% | 
Cc1ccc([N+](=O)[O-])cc1C | -8.5% | 
O=[N+]([O-])c1ccc(Cl)c(Cl)c1 | -14.1% | 
C=CC(=C)C | -7.69% | 
Cc1ccc2ccccc2c1 | -0.772% | 
Nc1ccccc1Cl | 3.71% | 
Clc1ccc2ccccc2c1 | 5.43% | 
[O-][Br+2]([O-])O |  | inactive
Clc1nc(Cl)nc(Nc2ccccc2Cl)n1 | 3.13% | 
OCC1CO1 (stereo unspecified) | 12.7% | 
C=CCOC(=O)c1ccccc1N | 11.9% | 
C=CC(N)=O |  | inactive
CC(C)(c1ccccc1)c1ccc(O)cc1 | -2.81% | 

SMILES | activity change, negative = cytotoxicity | Potency
CCN(CC)c1ccccc1 | 4.82% | 
S=C=Nc1cccc2ccccc12 | -21% | 
N#CCCCl |  | inactive
O=NN(CCO)CCO | 14.9% | 
Cc1ccccc1N |  | inactive
C=CCOC(C)=O | -4.13% | 
CCCC(=O)Cl | 8.32% | 
NC(=S)Nc1ccccc1 |  | inactive
O=C(Cl)/C=C/C(=O)Cl | 6.4% | 
C=C(Cl)Cl | -7.45% | 
ClCBr | -1.42% | 
COc1ccc(C=O)cc1OC | -0.245% | 
C=CC(=O)OCC | -11.8% | 
c1nc[nH]n1 | -7.2% | 
c1ccc2c(c1)CCCC2 | 11.6% | 
CCCSC(=O)Cl | -26.4% | 
Clc1cccc(C(Cl)(Cl)Cl)n1 | -5.72% | 
O=NN(c1ccccc1)c1ccccc1 | 4.29% | 
C1CCC2CCCCC2C1 (stereo unspecified) | 8.1% | 
CC(O)CCl (stereo unspecified) | 5.37% | 

experiment: Cell Viability - H-4-II-E (AID 543); details: H-4-II-E rat hepatoma viability; series mostly up to 92.2 µM; activity change, negative = cytotoxic: at the top concentration; also: % is scaled to controls: 0 for no effect and ±100 for the full control effect; nearly all actives have a fitted effect of over 35% in size
Outline: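 Cells seeded at 1500 per well and rested 5 hr; compounds added; 40 hr incubation at 37 °C; CellTiter-Glo added, 20 min at room temperature; luminescence read. Hill-equation fits gave AC50.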

SMILES | activity change, negative = cytotoxic | Potency
CCOP(=S)(OCC)SCSC(C)(C)C | -0.272% | 
C=C(C)C#N | -6.88% | 
CCSC(=O)Cl | -2.64% | 
Cc1cccc([N+](=O)[O-])c1 | -3.92% | 
Nc1c(Cl)c(Cl)nc(C(=O)O)c1Cl | -5.77% | 
CC(C)(C)OOC(C)(C)C | 2.4% | 
C=C(C)C(=O)OCC1CO1 (stereo unspecified) | -2.41% | 
Cc1ccc([N+](=O)[O-])cc1C | 6.09% | 
O=[N+]([O-])c1ccc(Cl)c(Cl)c1 | -4.42% | 
Nc1ccccc1Cl | 2.14% | 
Clc1ccc2ccccc2c1 | -0.132% | 
[O-][Br+2]([O-])O |  | inactive
Clc1nc(Cl)nc(Nc2ccccc2Cl)n1 | -8.9% | 
OCC1CO1 (stereo unspecified) | -0.872% | 
C=CCOC(=O)c1ccccc1N | -1.24% | 
C=CC(N)=O |  | inactive

SMILES | activity change, negative = cytotoxic | Potency
CC(C)(c1ccccc1)c1ccc(O)cc1 | -11.8% | 
N#CCCCl |  | inactive
C=CCOC(C)=O | -6.24% | 
CCCC(=O)Cl | -1.23% | 
NC(=S)Nc1ccccc1 | -28.7% | 
O=C(Cl)/C=C/C(=O)Cl | -1.22% | 
C=C(Cl)Cl | -6.22% | 
ClCBr | 0.995% | 
COc1ccc(C=O)cc1OC | -7.16% | 
C=CC(=O)OCC | -2.52% | 
c1ccc2c(c1)CCCC2 | 5.86% | 
CCCSC(=O)Cl | -3.05% | 
O=NN(c1ccccc1)c1ccccc1 | 1.64% | 
C1CCC2CCCCC2C1 (stereo unspecified) | -1.81% | 
CC(O)CCl (stereo unspecified) | -2.19% | 
